Target: PEX14 16-84, O75381
Sequence (O75381 16-84): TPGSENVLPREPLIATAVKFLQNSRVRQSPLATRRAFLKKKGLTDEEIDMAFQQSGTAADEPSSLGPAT

| Binder | selected by phage display |
| --- | --- |
| EWYEEHAREQEQQRQL [TPCN1, Q9ULQ1] | confidence 2 (active) |
| VHDAVVNDNLETIWLL [BCORL1, Q5H9F3] | confidence 3 (active) |
| HGRYAEALEQHWQELQ [TONSL, Q96HA7] | confidence 4 (active) |
| HKLTEREWAEEWKHLN [CBFA2T3, O75081] | confidence 3 (active) |
| WSLELEDQERHFLQQA [NUP62, P37198] | confidence 2 (active) |
| DSLQDSWATAAGTSRI [CPEB2, Q7Z5Q1] | confidence 3 (active) |
| SSGGGSVTLDPLEHAW [SOWAHC, Q53LP3] | confidence 3 (active) |
| EMGDWQEVWDENTGAY [FNBP4, Q8N3X1] | confidence 3 (active) |
| DDLSVEWDAMGGKVQD [FSD1, Q9BTV5] | confidence 4 (active) |
| DWSSQYSMVAGAGREN [LENG8, Q96PV6] | confidence 3 (active) |
| SPASWERLLAYGWSHA [MIR1-1HG, Q9H1L0] | confidence 3 (active) |
| AWIRDYSSGGSSRTLD [TNKS1BP1, Q9C0C2] | confidence 2 (active) |
| TELQQLWKEVTSAHTA [FOXP1, Q9H334] | confidence 3 (active) |
| STATSPDGGTTFEHLW [TP73, O15350] | confidence 3 (active) |
| SENESLWKEVSELRAK [HSF2, Q03933] | confidence 3 (active) |
| EDVKRHSSASFENVWL [IRS1, P35568] | confidence 3 (active) |
| TPLWEETMLKAWQHYL [WDFY4, Q6ZS81] | confidence 2 (active) |
| QLWHHDYLLGHLDDEG [TTC31, Q49AM3] | confidence 2 (active) |
| SWLASYLADADALPSA [CAMTA1, Q9Y6Y1] | confidence 3 (active) |
| SEQYDSLLRQMWERMD [GTPBP1, O00178] | confidence 2 (active) |
| AGSQAQELAEAWEGAR [RIMBP3, Q9UFD9] | confidence 2 (active) |
| ELEDEWQEVMGRFEGD [NFKBIL1, Q9UBC1] | confidence 4 (active) |

Target: NEDD4 890-928, P46934
Sequence (P46934 890-928): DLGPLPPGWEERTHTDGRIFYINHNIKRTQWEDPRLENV

| Binder | selected by phage display |
| --- | --- |
| MDQNNSLPPYAQGLAS [TBP, P20226] | confidence 2 (active) |
| RAQPPDYTFPSGSGAH [PI4K2A, Q9BTU6] | confidence 2 (active) |
| LEDVSKPPAYAYPATP [TNRC18, O15417] | confidence 3 (active) |
| LAGPESPPPPYSRLSP [SMAD6, O43541] | confidence 3 (active) |
| RNSPPPYGFHLSPEEM [RHBDD1, Q8TEB9] | confidence 2 (active) |
| SVVIPPPDYLEALSMG [BAIAP2L1, Q9UHR4] | confidence 4 (active) |
| LALSDPGLEPPVYVPP [JCAD, Q9P266] | confidence 3 (active) |
| SWNPPEYDGGAQISNY [TTN, Q8WZ42] | confidence 2 (active) |
| NNPVLNDLPQYMPPDF [STPG4, Q8N801] | confidence 3 (active) |
| VSNQPPKYTQPSLPSQ [ATN1, P54259] | confidence 3 (active) |
| GKMSREPPPPYVTPAT [ESS2, Q96DF8] | confidence 4 (active) |
| KVVDIPTYEEAVSFPV [TMEM61, Q8N0U2] | confidence 2 (active) |
| YLEDLPPPPEYELAPS [GRSF1, Q12849] | confidence 2 (active) |
| HLPQAPPYTDAPPAYS [DAZAP2, Q15038] | confidence 3 (active) |
| DLHHTPGYPTPPPYPF [C11orf53, Q8IXP5] | confidence 3 (active) |
| RDPEPPEPPTYRAQGV [BSN, Q9UPA5] | confidence 3 (active) |

Target: PDCD6IP 360-702, Q8WUM4
Sequence (Q8WUM4 360-702): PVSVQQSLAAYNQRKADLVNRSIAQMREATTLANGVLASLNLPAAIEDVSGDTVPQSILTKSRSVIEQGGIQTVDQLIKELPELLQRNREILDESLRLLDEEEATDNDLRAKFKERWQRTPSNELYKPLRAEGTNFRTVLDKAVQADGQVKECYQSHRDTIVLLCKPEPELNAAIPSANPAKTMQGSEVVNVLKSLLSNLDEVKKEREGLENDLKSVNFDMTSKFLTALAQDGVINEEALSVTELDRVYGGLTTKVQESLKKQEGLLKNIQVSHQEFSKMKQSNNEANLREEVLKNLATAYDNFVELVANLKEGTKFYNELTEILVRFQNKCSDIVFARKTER

| Binder | selected by phage display |
| --- | --- |
| LGRDLYPNLAEERSRW [MCC, P23508] | confidence 3 (active) |
| GLYPQLAVPDAFNSSR [DHX34, Q14147] | confidence 2 (active) |
| YPQDSLAQIKAVYANL [TSHZ1, Q6ZSZ6] | confidence 2 (active) |
| WYPSLATMQESLRVKQ [GADD45GIP1, Q8TAE8] | confidence 3 (active) |
| FYLYPDLSRLSDPQVW [SLC6A11, P48066] | confidence 3 (active) |
| LYPSTSSLLTNHQHEG [STAM, Q92783] | confidence 3 (active) |
| LYPPLINLWEGDSEKD [LRRN1, Q6UXK5] | confidence 4 (active) |
| DMPFDELLALYGYEAS [MIER2, Q8N344] | confidence 2 (active) |
| VVEGPWTLAALYPALP [GDPD4, Q6W3E5] | confidence 3 (active) |
| YPSLTNLKAQADTARA [UVSSA, Q2YD98] | confidence 2 (active) |
| YKLYPGLSSYHERVGN [SH3YL1, Q96HL8] | confidence 3 (active) |
| FRVYPELPKPSISSNN [CEACAM5, P06731] | confidence 3 (active) |

Target: OXSR1 434-527, O95747
Sequence (O95747 434-527): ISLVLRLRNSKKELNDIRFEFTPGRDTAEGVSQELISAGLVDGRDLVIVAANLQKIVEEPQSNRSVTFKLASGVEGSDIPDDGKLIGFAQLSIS

| Binder | selected by phage display |
| --- | --- |
| MPTNFTVVPVEAHADG [SLC12A7, Q9Y666] | confidence 2 (active) |
| DSVPSNTNRFQVSVIN [SLC12A1, Q13621] | confidence 4 (active) |
| TPTPAPFSRFTVSPAP | confidence 3 (active) |
| DATLASGRFTISTLLS [SLC12A3, P55017] | confidence 2 (active) |
| RFEVAPAPEPASGAQK [PIK3R6, Q5UE93] | confidence 3 (active) |
| SEEGKPQLVGRFQVTS [WNK4, Q96J92] | confidence 4 (active) |
| SEEAKGRFRVNFVDPA [SLC12A2, P55011] | confidence 2 (active) |
| FSRFSVSPALETPGPP [LMTK3, Q96Q04] | confidence 2 (active) |
| SPAPTSRFSITHVSDS | confidence 2 (active) |
| NWNEWKTGRFLILQTE [DNAH2, Q9P225] | confidence 3 (active) |
| TKVGRFQVTTTANKVG [WNK1, Q9H4A3] | confidence 4 (active) |

Target: YAP1 169-207, P46937
Sequence (P46937 169-207): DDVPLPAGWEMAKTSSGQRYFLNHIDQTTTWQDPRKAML

| Binder | selected by phage display |
| --- | --- |
| SVVIPPPDYLEALSMG [BAIAP2L1, Q9UHR4] | confidence 3 (active) |
| VSNQPPKYTQPSLPSQ [ATN1, P54259] | confidence 2 (active) |
| GKMSREPPPPYVTPAT [ESS2, Q96DF8] | confidence 4 (active) |
| DLHHTPGYPTPPPYPF [C11orf53, Q8IXP5] | confidence 3 (active) |

From article PMC8769072, “Proteome‐scale mapping of binding sites in the unstructured regions of the human proteome” (Molecular Systems Biology, 2022)
